A selection: hits, their analogues and other compounds. The true share with any hit is near 2.4%.
Anthrax LT inh: qHTS Assay for Anthrax Lethal Toxin Internalization. 70,000 compounds, 0.67% hits. Cells, anthrax lethal toxin internalization, FRET ratio (460/530). AID 912, 2007. Potency, µM (doses to about 40 µM), without a hit: top-dose activity change, negative = inhibition, usual class: inhibitors; further: on the % scale 0 is the no-effect control and ±100 the full control effect; nearly all actives have a fitted effect of over 50% in size
AmpC inh no det: Promiscuous and Specific Inhibitors of AmpC Beta-Lactamase (assay without detergent); AmpC nitrocefin hydrolysis, absorbance 480 nm, no detergent; P00811; 71,000 compounds, 1.8% hits; AID 585, 2007; Potency, µM (top dose mostly 28.7 µM), inactives show at the highest dose activity change, negative = inhibition; further: % of control where 0% means no effect
Target sequence (P00811 whole entry, looked up): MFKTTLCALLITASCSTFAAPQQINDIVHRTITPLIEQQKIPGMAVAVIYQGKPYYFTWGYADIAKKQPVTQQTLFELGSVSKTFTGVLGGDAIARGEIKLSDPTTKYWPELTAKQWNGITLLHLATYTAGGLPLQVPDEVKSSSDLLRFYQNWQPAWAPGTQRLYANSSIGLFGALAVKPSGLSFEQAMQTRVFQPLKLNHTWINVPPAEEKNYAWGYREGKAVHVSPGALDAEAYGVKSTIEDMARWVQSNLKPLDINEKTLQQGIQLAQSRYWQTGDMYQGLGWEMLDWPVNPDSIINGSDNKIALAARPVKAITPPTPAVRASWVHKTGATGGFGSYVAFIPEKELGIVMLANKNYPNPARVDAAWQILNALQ
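AmpC in 20 mM phosphate buffer pH 7.0 was preincubated 15 min at room temperature with compounds. Nitrocefin (800 uM stock) was then added and hydrolysis followed at 480 nm every 20 s for 4 min.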
AmpC det inh: Promiscuous and Specific Inhibitors of AmpC Beta-Lactamase (assay with detergent) | P00811 | purified AmpC, nitrocefin hydrolysis with detergent | Potency, µM (doses to about 28.7 µM), for the others: top-dose activity change, negative = inhibition | 71,000 compounds, 0.09% hits | AID 584, 2007; active means well fitted curve in the direction sought with a large enough effect; inconclusive means small, poorly fitted or top-dose-only effect; further: on the % scale 0 is the no-effect control and ±100 the full control effect
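E. coli AmpC (5.3 nM) in 20 mM phosphate pH 7.0 with 0.01% Triton X-100, preincubated 15 min RT with compound; nitrocefin (2 uL of 800 uM stock) hydrolysis followed by 480 nm absorbance every 20 s over 4 min.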
SmPrx2 inh: Schistosoma Mansoni Peroxiredoxins (Prx2); Schistosoma mansoni peroxiredoxin 2 (Prx2); S. mansoni Prx2 activity coupled to TGR/GSH (TGR is thioredoxin glutathione reductase), NADPH fluorescence loss, qHTS; Potency, µM; 65,000 compounds, 0.07% hits; AID 448, 2006
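Prx2 activity was followed as the loss of NADPH fluorescence (ex 365/em 450 nm), read every 30 sec for 8 min after H2O2 start. The enzyme mix (50 nM Prx2, 25 nM TGR, GSH, NADPH; pH 7.4 phosphate buffer) was incubated with compound for 15 min at room temperature first.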
The depositor's hits bear a star; ? = inconclusive; . = no result shown; [ ] = another dose, or the depositor's remark. Unless noted, the call rests on the fitted dose curve. Potency means the concentration at half of the fitted maximal effect.

SMILES	Anthrax LT inh	AmpC inh no det	AmpC det inh	SmPrx2 inh
O=C(CSCc1ccco1)c1ccc(Cl)s1	-8%	10µM*	12%	>57
Cc1cc(C)cc(OCC(=O)Nc2cccc(-c3nnc(-c4ccco4)o3)c2)c1	-10%	29%	-2%	>57
COc1ccc(Cl)cc1-c1nc(-c2ccc(Br)o2)no1	-8%	3.2µM*[single pt active]	13%	>57
CC(C)(C)OC(=O)N1CCC(C(N)=O)CC1	-13%	4µM*[single pt active]	12%	>57
COc1ccc(CCN2C(=O)CCC2(C)C(=O)NCc2cccnc2)cc1OC (stereo not given)	-2%	-3%	-2%	>57
COC(=O)c1ccc(C(/C=C/[C@@H](C)C(=O)N(C)Cc2ccccc2)NC(=O)OCc2ccccc2)cc1 (stereo not given in full)	-5%	28%	16%	.
Cc1ccc(NC(=O)CSC(N)=O)cc1Cl	15%	13µM*	25%	>57
Cc1noc(C)c1C(=O)Nc1nc(C23CC4CC(CC(C4)C2)C3)cs1	10µM*	0%	-3%	>57
Cc1c(C(=O)N2CCCC2)oc2c1-c1[nH]ncc1CC2	6%	4µM*[single pt active]	10%	>57
COCCNC(=O)c1ccc(CS(=O)(=O)c2ccc(OC)cc2)o1	-9%	4µM*[single pt active]	11%	>57
O=C(O)C1CCC(CNc2c(NC3CCCCC3)c(=O)c2=O)CC1 (stereo not given)	4%	4%	10%	>57
N[C@@](CC(=O)O)(Cc1ccccc1)C(=O)O	-2%[8 µM]	-5%[5.75 µM]	-1%[5.75 µM]	>57
CCCCCCCCCCCCC/C=C\[C@@H](O)[C@H](CO)NC(C)=O	16µM*	81%	-9%	>57
CCCN1C(=O)c2ccc(C(=O)NCc3ccco3)cc2C1=O	-6%	6%	-1%	>57
O=C(Nc1ccc(F)cc1F)c1cc(-c2ccco2)on1	-23%	-13%	-7%	>57
c1ccc(-c2nnn(CCN3CCCCC3)n2)cc1	?	6%[5.75 µM]	-4%[5.75 µM]	>57
CN(C)c1ccc(-c2nccc(NCCN3CCOCC3)n2)cc1	12%	48%	8%	>57
O=C(O)c1c[nH]c2cc(OCc3ccccc3)ccc2c1=O	-10%[8 µM]	2%[5.75 µM]	-7%[5.75 µM]	>57
c1ccc(-c2ccc(-c3ccc(C4=NCCN4)cc3)o2)cc1	?	-4%[5.75 µM]	-8%[5.75 µM]	>57
COCc1nnc(NS(=O)(=O)c2ccc(C)cc2)s1	-6%	-10%	15%	>57
Cc1cc(NC(=O)c2cc(C)on2)no1	0%	7%	0%	>57
Cc1cc(Cn2cnc3c2C[C@@H](C(=O)O)N(C(=O)C(c2ccccc2)c2ccccc2)C3)ccc1N(C)C	-11%	65%	-3%	>57
Cn1c(=O)c(=O)n(C)c2cc(S(=O)(=O)N3CCOCC3)ccc21	-7%	-16%	-2%	>57
CC1(C(=O)NC2CCCC2)CCC(=O)N1Cc1cccs1 (stereo not given)	2%	-3%	-5%	>57
O=C(CC1Oc2ccccc2NC1=O)NCCCN1CCCC1=O (stereo not given)	2%	4µM*[single pt active]	16%	>57
SMILES	Anthrax LT inh	AmpC inh no det	AmpC det inh	SmPrx2 inh
Cc1ccc(OCCCC(=O)Nc2ccc(S(=O)(=O)Nc3cc(C)on3)cc2)cc1	4%	10µM*[single pt active]	7%	>57
c1ccc2c(NCCN3CCOCC3)nc(-c3ccc4c(c3)OCO4)nc2c1	?	80%	8%	>57
O=C(Cn1ncc2c(=O)oc3ccccc3c21)N1CCc2ccccc2C1	-11%	4µM*[single pt active]	12%	>57
O=C(C1CCN(S(=O)(=O)c2cccc3cccnc23)CC1)N1CC=C(c2ccccc2)CC1	13µM*	34%	2%	>57
COC(=O)CSc1nc2ccc(NC(=O)CSc3nnnn3Cc3ccccc3)cc2s1	5µM*	?	0%	.
Cc1ccc(S(=O)(=O)CC(=O)Nc2ccc(S(=O)(=O)Nc3onc(C)c3C)cc2)cc1	-1%	-3%	-3%	>57
Cc1cc(C)cc(N(CC(=O)N2CCc3ccccc32)S(=O)(=O)c2c(C)noc2C)c1	2µM*	4µM*[single pt active]	11%	>57
COc1ccc(CNC(=O)c2cc(-c3cccc(OC)c3)on2)cc1	?	-9%	2%	>57
CN1CCN(c2ncc3nc(-c4cccc(C#N)c4)c(=O)n(C)c3n2)CC1	?	48%	-5%	>57
Cc1cc(C)c(OCC(=O)Nc2ccccc2N2CCOCC2)c(C)c1	?	22%	0%	>57
CCCCNc1cc(=O)n(C)c(=O)[nH]1	6%	4µM*[single pt active]	11%	>57
O=C(CN1C(=O)C2C3C=CC(C3)C2C1=O)Nc1ccc2nccnc2c1 (stereo not given)	7%	4µM*[single pt active]	13%	>57
O=C1[C@@H]2C=CC=CC2=NC(=S)N1CCN1CCC(=C(c2ccc(F)cc2)c2ccc(F)cc2)CC1	16%	6.3µM*	-4%	>57
Cc1nn(Cc2nc(-c3cccs3)no2)c(C)c1Br	-18%	2.5µM*[single pt active]	10%	>57
O=C(CCCn1c(=O)c2sccc2n(Cc2cc(=O)n3ccccc3n2)c1=O)NCc1ccco1	-5%	4µM*[single pt active]	18%	>57
Cc1ccc(C)c2[nH]c(=O)c(CN(CCN3CCCC3)C(=O)Nc3cccc(Cl)c3)cc12	7.9µM*	98%	-3%	>57
O=c1cc(-c2ccccc2)oc2cc(O)cc(O)c12	-5%[3.58 µM]	-12%[12.8 µM]	-1%[12.8 µM]	>57
Cc1nn(Cc2ccc(Cl)cc2)c(C)c1NC(=O)c1cc(-c2ccco2)on1	-18%	25%	-6%	>57
CCCn1c(C)nc2c(N3CCCN(Cc4ccccc4)CC3)nc(C)nc21	-4%	107%	15%	.
Cc1ccc(-c2nc(CSCC(=O)N3CCCC3)c(C)o2)cc1	7%	67%	-1%	>57
O=C1CCc2cc(S(=O)(=O)N3CCCC3C(=O)N3CCN(c4ccccc4)CC3)ccc2N1 (stereo not given)	-4%	4µM*[single pt active]	27%	>57
O=C(c1csnn1)N1CCC[C@@]2(CCN(c3ccncc3)C2)C1	5%	19%	3%	>57
CC(C)c1ccc2oc(-c3cc(N)ccc3O)nc2c1	13µM*	-7%	-2%	.
O=C1c2sc3nc4c(c(=O)n3c2C(=O)N1c1ccccc1)CCC4	-21%	-13%	12%	>57
CC(=O)Nc1ccc(S(=O)(=O)Nc2cccc(-c3nc4cc(C)ccc4o3)c2)cc1	13µM*	38%	-4%	>57
CN(C)c1ncc2ncc(=O)n(Cc3ccc(F)cc3)c2n1	-7%	53%	0%	>57
CCC(C)NC(=O)CCS(=O)(=O)c1ccc2c(c1)n(C)c(=O)c(=O)n2C (stereo not given)	-8%	4µM*[single pt active]	13%	>57
CN(Cc1ccco1)c1ncnc2ccc(-c3ccccc3C#N)cc12	?	72%	8%	>57
CC(C)Cc1cc(C(=O)Nc2sc3c(c2C#N)CCCC3)no1	7.9µM*	4µM*[single pt active]	12%	>57

Bioassay records (PubChem)
